In PubChem BioAssay AID540356 (Broad Institute, 2011):
Among all 2,500 compounds or so, about 360 (14%) were called active.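 The calls were made as follows: active = signal-lowering compounds whose fitted half-maximal concentration AC50 is no higher than ten times their top tested concentration; inconclusive = flat curve with 30 to 70% inhibition, or poor fit; inactive = flat within 30%, signal increase, or AC50 above limit.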 These entries were drawn from the full list.

experiment: non-specific inhibitors of H2O2 luminol chemiluminescence – biochemical, luminescence, no ALR or DTT, cherry-pick, artefact control for ALR inhibitor project, dose response (AID 540356); conditions: HRP/H2O2 luminol luminescence counterscreen; series mostly up to 10 µM; activity change, negative = inhibition: at the top concentration;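 as to activity change, negative = inhibition: 0% = median of neutral control wells and -100% = median of quercitin 100 µM wells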

| SMILES | activity change, negative = inhibition | AC50 |
| --- | --- | --- |
| O=C(CN1C(=O)CCC1=O)NNc1ccc2ccccc2c1 |  | 0.0915 µM (active) |
| COc1cccc(N2CCN(CC(=O)NC(C)c3ccccc3)CC2)c1 (centres undefined) | -1.52% (inactive) |  |
| C/C(=N\NC(=O)c1ccncc1)c1ccc(N(C)C)cc1 | -1.54% (inactive) |  |
| COc1ccc(-c2cn[nH]c2N)c(OC)c1 |  | 7 µM (active) |
| N/C(=N/O)c1ccccc1N1CCC(Cc2ccccc2)CC1 | -3.88% (inactive) |  |
| O=C(O)c1ccc(Sc2nnc(-c3cccc(Br)c3)o2)c([N+](=O)[O-])c1 | 0.002% (inactive) |  |
| CCN(CC)c1ccc(C2CC(=O)Nc3cc(OC)c(OC)cc32)cc1 (centres undefined) | -0.735% (inactive) |  |
| COc1ccc(N2CCN(C(=O)Cc3cccs3)CC2)cc1 | -2.6% (inactive) |  |
| Clc1ccc(/C=C/c2ncc3ccccn23)cc1 | -2.76% (inactive) |  |
| O=c1ccc(-c2n[nH]c(=S)n2-c2ccc(F)c(Cl)c2)n[nH]1 | 2.95% (inactive) |  |
| CCc1cc(C(=O)c2ccc(OC)cc2)c(NC(=O)CC(C)(C)CC(=O)O)s1 | -10.1% (inactive) |  |
| S=c1[nH]nc(-c2ccco2)n1C1CCCCC1 | -1.24% (inactive) |  |
| c1ccc(-c2cc(N3CCCCCC3)n[nH]2)cc1 | -2.05% (inactive) |  |
| Cc1ccc(NCCC(=O)c2cccs2)cc1C | -0.813% (inactive) |  |
| COc1ccccc1N1CCN(S(=O)(=O)c2cccc(F)c2)CC1 | -2.52% (inactive) |  |
| Cc1cccc(N/N=C/c2ccc(O)c(O)c2O)c1 | -9.18% (inactive) |  |
| Cc1nc(SCc2ccc(Cl)c(Cl)c2)ncc1C(=O)O | -2.92% (inactive) |  |
| Cc1cc(C)nc(Sc2c(C)nn(-c3ccccc3)c2C)n1 | -0.742% (inactive) |  |
| Cc1ccc(Nc2nc(-c3ccc(O)cc3O)cs2)nc1 | -1.74% (inactive) |  |
| COc1ccc(-c2cn[nH]c2-c2ccc(OC)cc2O)cc1 | -0.281% (inactive) |  |
| COc1ccc(N2CCN(C(=O)CCNC(=O)c3ccc(C(C)(C)C)cc3)CC2)cc1 | -1.79% (inactive) |  |
| C/C(=N\Nc1nc2ccccc2[nH]1)c1cccs1 | -8.06% (inactive) |  |
| Cc1cccnc1Nc1nc(-c2ccc(O)cc2O)cs1 | -5.97% (inactive) |  |
| COc1cc(C(=O)N/N=C/c2cccc(Oc3ccccc3)c2)ccc1O | -5.05% (inactive) |  |
| C/C(=C\c1ccc(N)cc1)c1nc2ccccc2[nH]1 |  | 6.64 µM (active) |

| SMILES | activity change, negative = inhibition | AC50 |
| --- | --- | --- |
| CCN(CC)c1ccc(NC(=O)c2ccc(Br)o2)cc1 |  | > 10 µM (inactive) |
| CCn1c(-c2ccc(Cl)cc2)n[nH]c1=S | -8.41% (inactive) |  |
| ClCc1csc(-c2ccc(Cl)cc2)n1 | -0.804% (inactive) |  |
| COC(=O)C1C(C(C)C)N(c2ccccc2)OC1(C)O (centres undefined) | 0.721% (inactive) |  |
| CCc1c(C)c2cc(Cl)c(O)c(CN3CCCCC3)c2oc1=O | -0.144% (inactive) |  |
| O=S(=O)(c1ccc2ccccc2c1)N1CCN=C1SCc1cccnc1 | -0.468% (inactive) |  |
| Cc1c(/C=N\NC(=O)c2ccc(F)cc2)cnn1C | -0.44% (inactive) |  |
| CN(C)Cc1ccccc1Sc1ccc(O)cc1O | -17.3% (inactive) |  |
| CCN(CC)c1ccc(CNc2ccc3c(c2)ncn3CC)cc1 | -4.04% (inactive) |  |
| COc1ccc(/C=N/NC(=O)c2ccn[nH]2)cc1CSc1ccccn1 | -0.553% (inactive) |  |
| COc1c(F)c(F)c(C(=O)O)c(Nc2ccc(C)cc2C)c1F | -2.48% (inactive) |  |
| COC(=O)Nc1ccc(S(=O)(=O)N2CCC(C(=O)N(C)C3CCCCC3)CC2)cc1 | -4.36% (inactive) |  |
| O=C(O)CCCN1C(=O)/C(=C\c2ccc(-c3nc4ccccc4s3)o2)SC1=S | -3.96% (inactive) |  |
| CCCc1ccc(-c2cc(N)n[nH]2)cc1 | 1.55% (inactive) |  |
| CC(C)=NNc1nc(-c2ccc(N3C(=O)CCC3=O)cc2)cs1 |  | 6.32 µM (active) |
| Oc1c(Cl)cc(Cl)cc1CNc1ccc(Br)cn1 | -1.14% (inactive) |  |
| O=C(N/N=C/c1ccncc1)c1cccc(N/N=C/c2ccncc2)c1 | -0.954% (inactive) |  |
| C=CCn1c(-c2ccc(N)cc2)nc2ccccc21 | -1.15% (inactive) |  |
| Cc1c(Br)c(=O)oc2c(Br)c(O)c(O)cc12 |  | 7.79 µM (active) |
| Cc1cc(C)n2nc(C(=O)N/N=C/c3ccc(O)cc3)nc2n1 | -6.76% (inactive) |  |
| C/C(=N\NC(=O)c1cccc(N/N=C(\C)c2ccncc2)c1)c1ccncc1 | -0.18% (inactive) |  |
| COc1cc(/C=N/NC(=O)c2ccc(CSc3nncn3C)cc2)cc(OC)c1O | -11% (inactive) |  |
| CC(=O)N1CCN(c2ccc(NCc3ccccc3)cc2)CC1 |  | 8.41 µM (active) |
| CC1(CCC(=O)N2CCCC(Nc3ccc(F)cc3)C2)CC1 (centres undefined) | -2.92% (inactive) |  |
| CC(C)(C)c1ccc(Oc2ccc(NC(=O)CCCC(=O)O)cn2)cc1 | -11.2% (inactive) |  |

| SMILES | activity change, negative = inhibition | AC50 |
| --- | --- | --- |
| CC(=O)N1CCN=C1SCc1cccc(F)c1 | 0.475% (inactive) |  |
| C(=C\c1nc2ccccc2[nH]1)/c1ccccc1 | -1.61% (inactive) |  |
| Cc1cc(-c2nsc(=O)o2)c(S(C)(=O)=O)s1 | -3.28% (inactive) |  |
| CCc1ccc(NCc2ccc(OC)c(Cn3ccnc3)c2)cc1 | 0.244% (inactive) |  |
| Cc1c(Cl)cccc1-n1c(-c2cccnc2)n[nH]c1=S | -8.61% (inactive) |  |
| C=CCn1c(-c2cccc([N+](=O)[O-])c2)n[nH]c1=S | -6.54% (inactive) |  |
| Cc1nc(C)c(/C(O)=C\c2nc3ccc([N+](=O)[O-])cc3oc2=O)o1 | -6.55% (inactive) |  |
| O=C(Cn1cnc2ccccc21)N/N=C/c1ccccn1 | -0.451% (inactive) |  |
| COc1ccc(N2CCN(C(=O)CCNS(=O)(=O)c3ccccc3)CC2)cc1 | -0.005% (inactive) |  |
| COc1ccc(OC)c(N(CC(N)=O)S(=O)(=O)c2ccc(OC)c(OC)c2)c1 | -1.8% (inactive) |  |
| Cc1cccc(C2CN(C)CCc3c2cc(O)c(O)c3Cl)c1 (centres undefined) |  | 8.78 µM (active) |
| O=C(Nc1ccc(Cl)c(Cl)c1)Nc1ccccc1C(=O)O | -2.26% (inactive) |  |
| CC(=O)N1CCN(c2ccc(NCc3cccc4ccccc34)cc2)CC1 | -12.5% (inactive) |  |
| S=c1[nH]cc(-c2ccccc2)[nH]1 | -10.6% (inactive) |  |
| COc1ccc(CNc2nc3ccccc3n2C(C)C)c(O)c1 | -1.78% (inactive) |  |
| C=CCn1c(C(C)NC(=O)c2cccc(C)c2)n[nH]c1=S (centres undefined) | -5.54% (inactive) |  |
| c1ccc2c(-c3csc(-c4ccncc4)n3)c[nH]c2c1 | -10.2% (inactive) |  |
| CC(NC(=O)c1ccccc1)C(=O)N/N=C/c1ccc(O)cc1 (centres undefined) | -7.56% (inactive) |  |
| Cn1c(=O)c2c(nc(N/N=C/c3ccncc3)n2Cc2ccccc2)n(C)c1=O | -3.48% (inactive) |  |
| COc1ccc(C(=O)N2CCN=C2SCc2cccnc2)c(OC)c1 | -0.521% (inactive) |  |
| Nc1nc(-c2c[nH]c3ccccc23)cs1 | -0.944% (inactive) |  |
| COc1cc(/C=N\NC(=O)c2ccc(-c3ccccc3)cc2)cc(OC)c1O | -2.4% (inactive) |  |
| Cc1ccc(NC(=O)CCC(=O)N/N=C/c2ccc(O)cc2)cc1 | -3.47% (inactive) |  |
| O=C(O)Cn1cc(C(=S)N2CCCCC2)c2ccccc21 | -14.5% (inactive) |  |
| O=C(N/N=C/c1cccc(O)c1)N/N=C/c1cccc(O)c1 | -15% (inactive) |  |

| SMILES | activity change, negative = inhibition | AC50 |
| --- | --- | --- |
| O=C(NNc1nc2ccccc2s1)c1ccccc1F |  | 5.35 µM (active) |
| COc1cccc(OC)c1C(=O)N1CCN=C1SCc1cccnc1 | 0.71% (inactive) |  |
| O=c1oc2ccccc2cc1-c1ccc(O)cc1 | -10.8% (inactive) |  |
| Clc1nnc(N2CCCCC2)c2ccccc12 | -0.603% (inactive) |  |
| Cc1nc(-c2cccc(N)c2)cs1 | 0.082% (inactive) |  |
| CN(C)c1cccc(C(=O)NCc2ccccc2)c1 | 2.16% (inactive) |  |
| CC(=NC1CCCC1)c1c(C)[nH]n(-c2nc3ccccc3s2)c1=O | -5.59% (inactive) |  |
| CCN(CC)c1ccc(/C=N\NC(N)=O)cc1 | -3.71% (inactive) |  |
| COC(=O)/C=C/S(=O)(=O)c1ccc(NC(C)=O)cc1 | -3.22% (inactive) |  |
| CC1CCC2C(C1)Nc1c(C(=O)O)cccc1C2(C)C (centres undefined) | -7.59% (inactive) |  |
| COc1ccc(C2SCC(=O)N2c2ccc(F)cc2)cc1 (centres undefined) | 0.747% (inactive) |  |
| CC(=O)c1ccc(S(=O)(=O)N2CCNC(=O)C2)cc1 | 0.022% (inactive) |  |
| CCCCN(C)S(=O)(=O)c1ccc(C(=O)Nc2nnc(-c3ccco3)o2)cc1 | -1.54% (inactive) |  |
| O=C(c1ccc2c(c1)OCO2)N1CCN(c2ccccc2)CC1 | 0.839% (inactive) |  |
| Cc1ccc(S(=O)(=O)NNC(=O)c2ccc3ccccc3n2)cc1 | -12.9% (inactive) |  |
| Cn1c(CSCc2ccc(Cl)cc2)n[nH]c1=S | -3.7% (inactive) |  |
| S=c1[nH]nc(-c2ccco2)n1/N=C/c1ccccc1 | -3.81% (inactive) |  |
| COc1ccccc1-c1cc(-c2ccc(O)cc2)nc(N)c1C#N | -2.09% (inactive) |  |
| CCN(CCCNC(=O)CN(C)S(=O)(=O)c1cccc2nsnc12)c1cccc(C)c1 | -0.901% (inactive) |  |
| Cc1ccc(-n2c(-c3ccc(Cl)cc3)n[nH]c2=S)c(C)c1 | -6.19% (inactive) |  |
| O=C(NNc1ccc(O)cc1)c1ccc(Br)cc1 |  | 9.05 µM (active) |
| S=c1[nH]nc(-c2ccncc2)n1/N=C/C=C/c1ccccc1 | -11.5% (inactive) |  |
| Cc1ccc(S(=O)(=O)NN2C(=O)/C(=C/c3cccnc3)SC2=S)cc1 | 0.314% (inactive) |  |
| COc1ccc(NC2c3ccccc3C(=O)N2c2cccnc2)cc1Cl (centres undefined) | -3.2% (inactive) |  |
| O=C(CCN1CCN(C(c2ccccc2)c2ccccc2)CC1)N/N=C/c1ccc(O)cc1 | -4.67% (inactive) |  |

| SMILES | activity change, negative = inhibition | AC50 |
| --- | --- | --- |
| Cc1ccc(O)c(NC(=O)CCCC(=O)O)c1 | 0.036% (inactive) |  |
| COc1ccc(O)c(-c2cc(-c3ccccc3[N+](=O)[O-])[nH]n2)c1 | -1.04% (inactive) |  |
| COc1ccc(N2CCC(CNC(=O)Nc3ccc(OC)cc3OC)C2)cc1 (centres undefined) | -2.98% (inactive) |  |
| Oc1ccc(-c2nc(-c3ccc(O)c(O)c3)cs2)cc1 |  | 6.17 µM (active) |
| COc1ccc(/C=N/NC(=O)c2ccncc2)cc1CN1CCN(c2ccc(F)cc2)CC1 | -3.54% (inactive) |  |
| CCN(CC)c1ccc(CN2CCCCCC2)cc1 | -1.83% (inactive) |  |
| COc1ccc(-c2nc(=S)[nH][nH]2)cc1 |  | 2.94 µM (active) |
| Cc1cc(C)c(S(=O)(=O)Nc2ccc(O)cc2)c(C)c1 |  | 9.93 µM (active) |
| Oc1ccc(/C=N/N=C/c2ccc(O)c(O)c2)cc1O |  | 2.39 µM (active) |
| CN(C)c1ccc(/C=N/NC(=O)CCC(=O)NCc2ccccc2)cc1 | 1.49% (inactive) |  |
| COc1ccccc1NC(=O)Nc1ncccc1C | -3.86% (inactive) |  |
| COc1ccc(N2CCN(S(=O)(=O)c3cccc4cccnc34)CC2)cc1 | -0.663% (inactive) |  |
| COc1cc(/C=N/Nc2nc3ccccc3[nH]c2=O)ccc1O | -1.19% (inactive) |  |
| COc1cc(/C=N/NC(=O)CNC(=O)c2ccncc2)ccc1O | -3.2% (inactive) |  |
| Oc1ccc(NCc2cccs2)cc1 | -11.6% (inactive) |  |
| O=c1cc(-c2cccc([N+](=O)[O-])c2)[nH][nH]1 | -18% (inactive) |  |
| Cc1cccc(N/N=C/c2ccncc2)c1 |  | 2.61 µM (active) |
| CCn1c(-c2ccccc2O)n[nH]c1=S | -2.43% (inactive) |  |
| O=C(NCCc1ccc(O)cc1)c1ccc(Cl)cc1 | -4.94% (inactive) |  |
| COc1ccc(-c2n[nH]c(C)c2-c2ccccc2OC)c(O)c1 | -3.28% (inactive) |  |
| COc1ccc(N2C(=O)CSC2c2ccncc2)cc1 (centres undefined) | -0.02% (inactive) |  |
| O=C(Cn1cc(C(F)(F)F)ccc1=O)N/N=C/c1ccc(O)cc1 | -3.05% (inactive) |  |
| COc1ccccc1N1CCN(S(=O)(=O)c2ccccc2)CC1 | 5.49% (inactive) |  |
| Cc1cccc(-n2c(-c3ccoc3C)n[nH]c2=S)c1 | -11.9% (inactive) |  |
